Screens from PubChem BioAssay.
HP1b binding inh – HP1-beta chromodomain-methylated histone interaction inhibition; 390,000 tested, 0.56% active; Potency, µM (top dose mostly 114 µM), usual class: inhibitors; AlphaScreen HP1-beta / biotin-H3K9me3 peptide binding; AID 540317; further: nearly all actives have a fitted effect of over 70% in size
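Compound inhibition of the preformed complex between 50 nM HP1-beta and 50 nM biotinylated H3K9me3 peptide was read by AlphaScreen. Buffer was PBS pH 7.4 with 0.01% Tween-20. Incubations ran 30 min at room temperature, with 10 ug/mL donor/acceptor beads.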
BAZ2B inh – BAZ2B (human) inhibition; Potency, µM (series often up to 114 µM), hits mostly inhibitors; 360,000 tested, 4.4% active; AlphaScreen BAZ2B-H3K14Ac peptide displacement; Q9UIF8; further: nearly all actives have a fitted effect of over 60% in size
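AlphaScreen displacement of biotin-H3(5-23)K14Ac peptide (50 nM final) from BAZ2B (50 nM final) in PBS pH 7.4, 0.01% Tween-20; complex preformed 30 min RT, then compounds (top 110 uM) 30 min RT, beads 20 min dark.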
JMJD2A Tudor inh – JMJD2A Tudor domain (human) inhibition; O75164; AlphaScreen JMJD2A-Tudor / H3K4me3 peptide binding; Potency, µM (highest dose often 114 µM), usual class: inhibitors; 390,000 tested, 4.4% active; further: nearly all actives have a fitted effect of over 50% in size
L3MBTL1 inh – inhibitors of human L3MBTL1; AlphaScreen L3MBTL1–H3K9me1 peptide binding; Potency, µM (top dose mostly 57.1 µM), usual class: inhibitors; 230,000 tested, 0.66% active; AID 485360; further: nearly all actives have a fitted effect of over 60% in size
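L3MBTL1 50 nM + b-AHA-H3(1-15)K9me1 75 nM, 30 min RT; compound added, 30 min RT; streptavidin donor/Ni-chelate acceptor beads 10 ug/mL each final, 30 min RT dark; AlphaScreen read.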
G9a inh – blocks human histone lysine methyltransferase G9a | Q96KQ7 | G9a H3K9 monomethylation, AlphaScreen, 2 h | Potency, µM (titrated, usually from 102 µM), usual class: inhibitors | 350,000 tested, 8.8% active; further: nearly all actives have a fitted effect of over 75% in size
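Compounds were preincubated with 20 nM G9a for 15 min, after which biotinylated H3K9 peptide (500 nM) and SAM (20 uM) started a 2 h room-temperature reaction. Monomethylated product was quantified by antibody-based AlphaScreen chemiluminescence.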
A number is an active result; [ ] = remark or other dose. The list is not random: actives were taken first. Their share in the collection is about 11%. The call rests on the fitted dose curve; in most records, active means well fitted inhibition curve with a large enough effect; inconclusive means small, poorly fitted or top-dose-only effect; inactive means no such curve, though single readings can be large or run the other way.

What do the screens show for `CSc1ccc(C2C(C(=O)c3ccco3)=C(O)C(=O)N2c2nnc(SC)s2)cc1` (centres undefined)?
HP1b binding inh: inactive; BAZ2B inh: inconclusive; JMJD2A Tudor inh: 7.1µM; G9a inh: inconclusive

What do the screens show for `Cc1ccc(S(=O)(=O)c2c(COC(=O)c3ccccc3Cl)c(-c3ccccc3)nn2C)cc1`?
HP1b binding inh: inactive; BAZ2B inh: 6.31µM; JMJD2A Tudor inh: inactive; G9a inh: inactive

Results for N/C(=N\OC(=O)c1ccccc1)c1ccccn1 ?
HP1b binding inh: inactive; BAZ2B inh: inactive; JMJD2A Tudor inh: inactive; L3MBTL1 inh: inactive

How did O=C(O)C1CCCCC1C(=O)Nc1nc(-c2ccc(Cl)s2)cs1 (centres undefined) do in these assays?
HP1b binding inh: inactive; BAZ2B inh: 56.2µM; JMJD2A Tudor inh: inconclusive; L3MBTL1 inh: inactive; G9a inh: 44.7µM

How did COc1cc(/C=N/Nc2ccc(Cl)c(C(=O)O)c2)ccc1OC(=O)c1ccco1 do in these assays?
HP1b binding inh: inactive; BAZ2B inh: inconclusive; JMJD2A Tudor inh: inactive; L3MBTL1 inh: inactive; G9a inh: 22µM

What do the screens show for `CC1=C(C(=O)OCC(Cl)(Cl)Cl)N2C(=O)C(NC(=O)Cc3ccccc3)C2SC1` (centres undefined)?
HP1b binding inh: inactive; BAZ2B inh: inactive; JMJD2A Tudor inh: inactive; L3MBTL1 inh: inconclusive; G9a inh: 39.8µM

Results for O=[N+]([O-])c1ccc(COc2ccc(CNc3ccccc3)cc2)cc1 ?
HP1b binding inh: inactive; BAZ2B inh: inconclusive; JMJD2A Tudor inh: inactive; L3MBTL1 inh: inactive; G9a inh: inactive

Results for O=C(CCCN1C(=O)/C(=C/c2cccs2)SC1=S)Nc1ccccn1 ?
HP1b binding inh: inconclusive; BAZ2B inh: inconclusive; JMJD2A Tudor inh: inconclusive; L3MBTL1 inh: 35µM; G9a inh: inconclusive

How did Cc1cc(=O)n(CC(=O)NC(C)c2ccccc2)c2c1c(C)nn2C (centres undefined) do in these assays?
HP1b binding inh: inconclusive; BAZ2B inh: inconclusive; JMJD2A Tudor inh: inconclusive; G9a inh: inactive

What do the screens show for `CCOC(=O)/C(=N\Nc1ccc(Cl)cc1)c1csc(Nc2ccccc2)n1`?
HP1b binding inh: inactive; BAZ2B inh: inactive; JMJD2A Tudor inh: inconclusive; G9a inh: inconclusive

What do the screens show for `CCN1CCN(c2ccc(S(=O)(=O)N3CCCCC3)cc2NC(=O)c2ccc(OC(F)F)cc2)CC1`?
HP1b binding inh: inactive; BAZ2B inh: inactive; JMJD2A Tudor inh: inactive; L3MBTL1 inh: inactive; G9a inh: 14.1µM

How did Cc1sc2ncnc(N(C)Cc3cccs3)c2c1C do in these assays?
HP1b binding inh: inactive; BAZ2B inh: inactive; JMJD2A Tudor inh: inactive; G9a inh: inactive

What do the screens show for `C=CCn1c(SCC(=O)NCC2CCCO2)nc2scc(-c3ccco3)c2c1=O` (centres undefined)?
HP1b binding inh: inactive; BAZ2B inh: inconclusive; JMJD2A Tudor inh: inactive; L3MBTL1 inh: inconclusive; G9a inh: inconclusive

How did COc1ccc(N2C(=O)CC(N3CCN(c4cccc(Cl)c4)CC3)C2=O)cc1 (centres undefined) do in these assays?
HP1b binding inh: inactive; BAZ2B inh: inactive; JMJD2A Tudor inh: inactive; L3MBTL1 inh: inactive; G9a inh: inactive

How did Cc1ccc2nc(NCc3ccco3)c(C=NCc3ccco3)c(=O)n2c1 do in these assays?
HP1b binding inh: inactive; BAZ2B inh: 50µM; JMJD2A Tudor inh: inactive; L3MBTL1 inh: inconclusive; G9a inh: inactive

What do the screens show for `CCCNC(=S)Nc1ccc(S(N)(=O)=O)cc1`?
HP1b binding inh: inactive; BAZ2B inh: inactive; JMJD2A Tudor inh: inactive; L3MBTL1 inh: inactive; G9a inh: inactive

What do the screens show for `COc1ccc(NS(=O)(=O)c2ccc(N3CCCCS3(=O)=O)cc2)cc1Cl`?
HP1b binding inh: inactive; BAZ2B inh: inactive; JMJD2A Tudor inh: inactive; G9a inh: inactive

What do the screens show for `COc1cccc(/C=N/Nc2nccnc2Cl)c1O`?
HP1b binding inh: inactive; BAZ2B inh: 14µM; JMJD2A Tudor inh: 40µM; L3MBTL1 inh: inconclusive; G9a inh: inactive[12.7 µM]

How did C=C(C)Cn1c(SCC(=O)Nc2cc(C)ccc2C)nc2sc3c(c2c1=O)CCCC3 do in these assays?
HP1b binding inh: inactive; BAZ2B inh: inactive; JMJD2A Tudor inh: inactive; G9a inh: inactive

Results for NN(CCO)C(=S)Nc1ccc(Cl)cc1 ?
HP1b binding inh: inactive; BAZ2B inh: inconclusive; JMJD2A Tudor inh: inactive; L3MBTL1 inh: inactive; G9a inh: 11µM

Results for Fc1ccc2c(c1)NC(c1ccncc1)=NC(c1cccs1)=N2 ?
HP1b binding inh: inactive; BAZ2B inh: inactive; JMJD2A Tudor inh: inconclusive; G9a inh: inactive

Results for Cc1ccc(NC(=O)C(Cc2ccccc2)n2cccc2)cc1C (centres undefined) ?
HP1b binding inh: inactive; BAZ2B inh: inactive; JMJD2A Tudor inh: inactive; G9a inh: inactive

What do the screens show for `O=C1C2C3CCCC3=C3CCCC3C2C(=O)N1c1ccccc1Cl` (centres undefined)?
HP1b binding inh: inactive; JMJD2A Tudor inh: inactive

What do the screens show for `Cc1cc(NC(=O)CN2C(=O)CC(c3ccco3)Sc3ccccc32)no1` (centres undefined)?
HP1b binding inh: inactive; BAZ2B inh: inactive; JMJD2A Tudor inh: inconclusive; L3MBTL1 inh: inactive; G9a inh: 13µM

What do the screens show for `CCN(CC)CC(=O)NN(Cc1ccccc1)c1ccccc1`?
HP1b binding inh: inconclusive; BAZ2B inh: 79.4µM; JMJD2A Tudor inh: 17.8µM; L3MBTL1 inh: inactive; G9a inh: 28.2µM

What do the screens show for `CCCn1c(=S)[nH]c2sc3c(c2c1=O)CCCC3`?
HP1b binding inh: inactive; BAZ2B inh: inactive; JMJD2A Tudor inh: inactive; G9a inh: inactive

Results for N#C/C(=N\Nc1ccc(Cl)cc1)C(=O)c1ccsc1 ?
HP1b binding inh: inconclusive; BAZ2B inh: 25µM; JMJD2A Tudor inh: inconclusive; L3MBTL1 inh: inactive

What do the screens show for `COc1ccccc1NC(=S)NCCc1c[nH]c2ccccc12`?
HP1b binding inh: 8.9µM; BAZ2B inh: 45µM; JMJD2A Tudor inh: inconclusive; L3MBTL1 inh: inactive; G9a inh: inactive[0.501 µM]

What do the screens show for `Cc1nnn(C23CC4CC(CC(CC(=O)Nc5ccc(C)c(C)c5)(C4)C2)C3)n1`?
HP1b binding inh: inactive; BAZ2B inh: inactive; JMJD2A Tudor inh: inactive; L3MBTL1 inh: inactive; G9a inh: inconclusive

Results for CC1=CN2C(=N)/C(=C/c3ccc(Sc4ccc(Cl)cc4)o3)C(=O)N=C2S1 ?
HP1b binding inh: inactive; BAZ2B inh: inactive; JMJD2A Tudor inh: inactive; L3MBTL1 inh: inactive; G9a inh: inactive

How did COc1ccccc1-c1nn2c(C3COc4ccccc4O3)nnc2s1 (centres undefined) do in these assays?
HP1b binding inh: inactive; BAZ2B inh: inactive; JMJD2A Tudor inh: inactive; L3MBTL1 inh: inactive; G9a inh: 3.5µM

What do the screens show for `CC(C)c1ccc2oc(=O)cc(CN3CCCCC3)c2c1`?
HP1b binding inh: inactive; BAZ2B inh: inactive; JMJD2A Tudor inh: inactive; G9a inh: 70.8µM

How did Cc1ccc(NC(=O)c2cc(S(=O)(=O)N3CCC4(CC3)OCCO4)ccc2F)cc1Cl do in these assays?
HP1b binding inh: inactive; BAZ2B inh: inactive; JMJD2A Tudor inh: inactive; G9a inh: inactive

Results for CCN1C(=O)c2cccc3cccc1c23 ?
HP1b binding inh: inactive; BAZ2B inh: inactive; JMJD2A Tudor inh: 31.6µM; G9a inh: inactive[12.7 µM]

How did COc1cc(CNCc2ccccc2)cc(Cl)c1OC do in these assays?
HP1b binding inh: inactive; BAZ2B inh: inactive; JMJD2A Tudor inh: inactive; L3MBTL1 inh: inactive; G9a inh: inconclusive

What do the screens show for `COc1ccc(CCn2c(=S)[nH]c(=O)c3nccnc32)cc1OC`?
HP1b binding inh: inactive; JMJD2A Tudor inh: inactive
